High-throughput results from PubChem BioAssay.
An excerpt weighted towards active compounds, which were near 17% of everything screened.
HT1080-NT tox = kills 2HG-producing HT-1080-NT fibrosarcoma cells | HT-1080-NT fibrosarcoma viability, CellTiter-Glo ATP luminescence, 48 h | 360,000 tested, 1.6% active | Potency, µM (doses to about 46.1 µM), for the others: at the top dose activity, negative = less viability, usual class: cytotoxic;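 note: NT is the 2HG producing partner of a matched IDH1 knockdown line; 0% = DMSO-treated cells and -100% = media-only wells without cells; nearly all actives have a fitted effect of over 55% in size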
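A 48-hour cytotoxicity screen used HT-1080-NT cells plated 2 hours before compound delivery. ATP-based CellTiter-Glo luminescence measured viability, normalized to DMSO and no-cell controls.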
TGFb SMAD3 inh = inhibitors of TGF-b signaling; HepG2 CAGA-GFP TGF-b/SMAD3 reporter, GFP fluorescence, 18 h; TGF-beta stimulated, 500 pg/mL final; Potency, µM (highest dose often 46.1 µM), for the others: at the highest dose activity, negative = inhibition, most hits filed as inhibitors; 410,000 tested, 1.2% active; AID 588855; note: % is set by controls: 0 for no effect and ±100 for the full control effect; nearly all actives have a fitted effect of over 65% in size
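GFP signal (ex488/em500-530) from TGF-beta-stimulated HEPG2 CAGA-GFP cells, 500 pg/mL final, 18 h at 37 degrees C in DMEM plus 1% FBS, normalized to unstimulated and DMSO-stimulated controls.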
TDP1 cell CPT = DT40-hTDP1 cell growth loss with CPT; chicken DT40 Tdp1-/-;hTDP1 cells + 20 nM CPT, ATP luminescence, 48 h; 420,000 tested, 12% active; AID 686979; Potency, µM (highest dose often 46.2 µM), for inactives: at the top dose activity change, negative = growth inhibition, usual class: inhibitors; note: % is set by controls: 0 for no effect and ±100 for the full control effect; nearly all actives have a fitted effect of over 55% in size
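Chicken DT40 Tdp1-/- cells complemented with human TDP1, 400 cells/well, exposed to compounds plus 20 nM camptothecin for at least 48 h at 37 C; viability read as ATP content by CellTiter-Glo luminescence.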
TDP1 cell noCPT = qHTS for Inhibitors of human tyrosyl-DNA phosphodiesterase 1 (TDP1): qHTS in cells in absence of CPT | AID 686978, 2013 | DT40 Tdp1-/- hTDP1 cells, no CPT, ATP luminescence, 48 h | 420,000 tested, 15% active | Potency, µM (titrated, usually from 46.2 µM), for inactives: at the top dose activity change, negative = growth inhibition, most hits filed as inhibitors; note: % is set by controls: 0 for no effect and ±100 for the full control effect; nearly all actives have a fitted effect of over 55% in size
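DT40 Tdp1-/-;hTDP1 cells, no CPT (DMSO vehicle only), 400 cells/well; compounds pin-transferred; ≥48 hr, 37 °C; CellTiter-Glo 30 min RT dark, luminescence read.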
HepG2 viability = HepG2 cytotoxicity, counter-screen for TGF-b inhibitors. HepG2 CAGA-GFP viability, ATP luminescence, 18 h. Potency, µM (highest dose often 46.1 µM), inactives show at the top dose activity change, negative = cytotoxicity, actives largely listed as cytotoxic. 410,000 tested, 0.76% active
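CellTiter-Glo luminescence gave cytotoxicity after 18 hours at 37 degrees C. The cells were HepG2 CAGA-GFP in 1% FBS DMEM, stimulated with 500 pg/mL TGF-beta after compound addition. %Activity was normalised to no-cell wells (complete cell-killing) and DMSO (no toxicity), and curves were fitted and classified.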
HT1080 IDH1KD tx = HT-1080 IDH1 knockdown cell toxicity (counter line); HT-1080 IDH1 knockdown viability, ATP luminescence, 48 h; 360,000 tested, 2% active; Potency, µM (top dose mostly 46.1 µM), for inactives: top-dose activity, negative = toxicity, hits mostly cytotoxic;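 note: 0% = DMSO wells and -100% = cell-free medium wells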
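Luminescent ATP read-out (CellTiter-Glo, 10 min at room temperature) after 48 h compound exposure at 37 °C gave viability of IDH1-knockdown HT-1080 cells. Activity was normalised to DMSO and cell-free wells, then fitted as concentration-response curves.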
Starred values were filed as active, the others as inactive; u = inconclusive; x = no result given; ! = not active in a repeat; [ ] = another dose, or the depositor's remark. Calls come from the whole dose curve; as a rule, active = well fitted curve in the direction sought with a large enough effect; inconclusive = small, poorly fitted or top-dose-only effect, or another doubt; inactive = no such curve, though single readings can be large; an effect the other way counts as inactive or inconclusive. Potency is the fitted concentration of half-maximal effect.

SMILES	HT1080-NT tox	TGFb SMAD3 inh	TDP1 cell CPT	TDP1 cell noCPT	HepG2 viability	HT1080 IDH1KD tx
N#C/C(=C/c1ccc(OC(=O)c2ccc(Br)s2)cc1)c1nc2ccccc2[nH]1	22%	31%	u	23µM*	3%	14%
O=C1c2ccccc2S(=O)N1c1cccc(F)c1 (stereo not drawn)	21%	7%	-20%	-28%	-4%	3%
CN(C)C(=O)c1ccc(-c2cc(NCc3cccnc3)ncn2)cc1	x	x	12%	4%	x	x
COc1ccc(-c2csc(NC(=O)C3CSC4(C)CCC(=O)N34)n2)c(OC)c1 (stereo not drawn)	-6%	1%	u	23µM*	-6%	-18%
CCN1CCN(c2oc(/C=C/c3ccc(OC)c(OC)c3)nc2C#N)CC1	x	u	16µM*	u	-25%	x
COc1ccc(-n2c(=O)cc(N3CC(C)OC(C)C3)[nH]c2=O)cc1 (stereo not drawn)	13%	3%	-10%	-29%	12%	16%
CCOc1ccc2nc(NC(=O)NC3CCCCC3)sc2c1	8%	18%	u	21µM*	4%	17%
COC(=O)CC1[C@@]2(C)C[C@@]34OC5(C)OC6(CC[C@@]7(C)C(c8ccoc8)OC(=O)C(C(C)=O)C7[C@]6(O5)C(O)[C@@]3(O)C2O)[C@]14C (stereo partly drawn)	x	x	-10%	2%	x	x
CC(=O)c1c(-c2ccccc2)c2cc([N+](=O)[O-])ccc2[nH]c1=O	-2%	-9%	u	15µM*	2%	-4%
CCC(C)c1ccc(OCC(=O)NNC(=O)C2CCCCC2)cc1 (stereo not drawn)	-2%	-14%	0%	-2%	-7%	-1%
COCCn1c(C)cc(C2=NNC(=Nc3ccc(OC)cc3)SC2)c1C	u	-6%	23µM*	12µM*	5%	10%
CC(=O)c1ccccc1OC(=O)c1ccc([N+](=O)[O-])o1	-3%	u	u	-24%	6%	-1%
Cc1ccc(NC(=O)C(=Cc2ccc(C(=O)O)cc2)C(=O)Nc2ccc(C)cc2C)c(C)c1	15µM*	7.1µM*	5.2µM*	2.9µM*	10µM*	12µM*
COc1cc(/C=N/Nc2nc3ccccc3[nH]2)cc(Br)c1OCC(=O)N(C)C	-27%	-11%	u	18µM*	8%	-22%
O=C(c1cccc(F)c1F)N1CCOc2ccc(CN3CCC(Oc4cccnc4)CC3)cc2C1	x	x	-14%[9.04 µM]	u	x	x
CCN(CC)C(=O)C1CCCN(c2ncnc3c2nc2n3CCCCC2)C1 (stereo not drawn)	x	-3%	-23%	u	-6%	x
Nc1c(C(=O)NCCN2CCOCC2)c2nc3ccccc3nc2n1-c1ccc2c(c1)OCO2	u	1%	u	u	2%	-23%
Cc1ccccc1C(=O)Nc1nc(-c2nnn(-c3ccc(C(C)C)cc3)c2C)ns1	x	u	u	u	-34%	x
CCCC(C)NC(=O)c1cc(S(=O)(=O)N2CCCCCC2)ccc1OC (stereo not drawn)	1%	2%	-18%	u	2%	0%
CC(/C=C/c1ccccc1)=N\NC(=S)NC(C)C	-6%	u	10µM*	10µM*	-19%	0%
N[C@@H](Cn1cc(F)c(=O)[nH]c1=O)C(=O)O	x	x	4%	0%	x	x
NC1=NC(=O)/C(=C\c2ccc(-c3ccccc3[N+](=O)[O-])o2)S1	20µM*	x	11µM*	u	x	u
CCOc1ccccc1CNC(=O)C1CCN(C2=NS(=O)(=O)C(c3ccc(C)c(C)c3)=C2C)CC1	x	-13%	3%	-16%	1%	x
Cc1ccccc1-n1ncc(C(C)NS(=O)(=O)c2sccc2C)c1C (stereo not drawn)	0%	-9%	u	u	-35%	-13%
Cc1c(Cl)cccc1NC(=S)N1CCN(c2ccc([N+](=O)[O-])cn2)CC1	-1%	-4%	-1%	-14%	5%	12%
SMILES	HT1080-NT tox	TGFb SMAD3 inh	TDP1 cell CPT	TDP1 cell noCPT	HepG2 viability	HT1080 IDH1KD tx
O=C(NCc1ccccn1)[C@@H]1CCCN1C(=O)[C@@H]1CCCN1C(=O)c1ccc(Cl)cc1	21%	x	2%	-23%	x	11%
CCOc1ccc(S(=O)(=O)NCCc2ccccn2)cc1	14%	-14%	-12%	-25%	-18%	0%
O=C(Nc1cc(Cl)cc(Cl)c1)c1coc(=O)c(Br)c1	0%	-1%	1.6µM*	12µM*	22%	2%
COc1cc(=O)n2c(c1C(=O)N(C)Cc1nonc1C)CCN(Cc1ccc(F)cc1)CC2	x	x	6%[9.04 µM]	-15%	x	x
CCC1CN(CCNC(=O)C(C)(C)O)Cc2cc(OC)ccc2O1 (stereo not drawn)	x	x	0%[9.04 µM]	-12%	x	x
CCN(CC)c1ncnc2scc(C3COc4ccccc4O3)c12 (stereo not drawn)	u	-8%	16µM*	u	-17%	u
CCc1ccccc1Nc1nn2c(=O)c3ccc(C(=O)NCc4ccc(C)cc4)cc3nc2s1	x	-13%	u	8.2µM*	-22%	x
O=C(c1cccs1)N1CCCc2cc(NS(=O)(=O)c3ccc(Br)cc3)ccc21	x	u	u	u	-28%	x
O=C(O)c1cccc(-c2csc(C(O)c3cccc(Cl)c3)n2)c1 (stereo not drawn)	15%	22%	2%	4%	1%	2%
Cc1cc(C(C)(C)C)cc(S(=O)(=O)Nc2cccc(C(=O)O)c2)c1C	13%	1%	-3%	-10%	0%	0%
NC(=O)NCC(N)C(=O)O (stereo not drawn)	x	x	1%	-5%	x	x
Cc1csc(=O)n1CCC(=O)OCC(=O)c1c(N)n(CC(C)C)c(=O)n(C)c1=O	-8%	-10%	18µM*	15µM*	-13%	-13%
COc1ccccc1NS(=O)(=O)c1cc(C(=O)N2CC(C)CC(C)C2)ccc1C (stereo not drawn)	-7%	3%	u	21µM*	4%	-13%
